Compounds with a hit are over-represented: about 7.5% of the library has one in this group of screens.
SMN2 splice up: SMN2 splice variant enhancement | HEK293 SMN2-luciferase splicing reporter, luminescence, 30-36 h | Potency, µM (top dose mostly 46.1 µM), for the others: at the highest dose activity change, positive = activation, usual class: activators | 210,000 compounds, 2.8% hits | AID 1458; note: % of control where 0% means no effect; nearly all actives have a fitted effect of over 55% in size
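HEK293 cells carry an SMN2 […]–luciferase reporter in which exon 7 inclusion puts luciferase in frame. Cells were plated 10-12 h before compound addition, then incubated 30-36 h at 37C. ONE-Glo luminescence was read; sodium butyrate at 4.5 mM final served as control.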
NPC1 prom act: activates the NPC1 promoter; 320,000 compounds, 2.4% hits; Potency, µM (highest dose often 9.22 µM), inactives show at the highest dose activation, hits mostly activators; Huh7 NPC1 promoter luciferase reporter, 24 h; AID 485313; note: % of control where 0% means no effect; nearly all actives have a fitted effect of over 60% in size
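Cells: Huh7 expressing luciferase under the NPC1 promoter, 1500/well. Seeded 2 h, compound added, incubated 24 h at 37 °C. Luciferase reagent, 10 min ambient, then luminescence.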
FLuc counter: inhibits or activates purified firefly luciferase, miR-21 counter-screen | 360,000 compounds, 6.9% hits | Potency, µM (series often up to 57.5 µM), without a hit: at the top dose activity change, negative = inhibition, hits mostly inhibitors | P08659 | purified FLuc, Km substrates, luminescence inhibition | AID 588342;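 note: plate controls were vehicle for no effect and reference inhibitor for full effect; nearly all actives have a fitted effect of over 55% in size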
Target sequence (P08659 whole entry, looked up): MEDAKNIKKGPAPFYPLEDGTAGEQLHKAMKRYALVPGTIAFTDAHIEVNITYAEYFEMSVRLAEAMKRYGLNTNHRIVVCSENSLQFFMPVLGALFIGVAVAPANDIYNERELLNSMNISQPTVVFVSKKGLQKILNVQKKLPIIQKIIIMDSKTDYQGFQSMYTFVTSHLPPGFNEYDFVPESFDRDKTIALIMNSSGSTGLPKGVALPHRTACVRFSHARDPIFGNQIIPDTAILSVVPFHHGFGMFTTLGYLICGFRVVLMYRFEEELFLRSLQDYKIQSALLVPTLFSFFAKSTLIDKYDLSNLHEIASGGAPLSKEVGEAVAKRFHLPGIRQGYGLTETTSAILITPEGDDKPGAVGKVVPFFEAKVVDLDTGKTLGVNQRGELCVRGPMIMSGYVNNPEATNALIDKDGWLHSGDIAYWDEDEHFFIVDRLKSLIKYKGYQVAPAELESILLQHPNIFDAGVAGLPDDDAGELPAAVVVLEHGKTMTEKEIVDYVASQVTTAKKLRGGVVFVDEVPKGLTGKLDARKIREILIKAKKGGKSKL
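Biochemical qHTS of compounds, final roughly 60 µM downward over six points, against 10 nM purified firefly luciferase using Km concentrations of substrates (10 uM D-luciferin, 10 uM ATP) in Tris acetate pH 7.5 buffer; luminescence output.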
ELG1 genotoxic: induces genotoxicity in HEK293T cells with luciferase-tagged ELG1; HEK293T ELG1-luciferase reporter, luminescence, 16 h; Potency, µM (highest dose often 46 µM), for the others: at the highest dose activity change, positive = activation, hits mostly activators; 330,000 compounds, 1.3% hits; note: % of control where 0% means no effect; nearly all actives have a fitted effect of over 60% in size
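Genotoxic stress is detected as increased luminescence from luciferase-tagged ELG1 in HEK293T cells, measured with ONE-Glo after a 16 hr treatment at 37 °C.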
Rab9 prom act: Rab9 promoter activation; Huh7 Rab9 promoter-luciferase reporter, luminescence, 24 h; Potency, µM (highest dose often 9.22 µM), for the others: top-dose activation, negative = inhibition, most hits filed as activators; 320,000 compounds, 2.8% hits; AID 485297; note: % of control where 0% means no effect; nearly all actives have a fitted effect of over 60% in size
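Quantitative HTS format; Huh7 Rab9-luciferase reporter cells (1500/well) receive compound 2 h post-plating, incubate 24 h at 37 °C, then get luciferase reagent for 10 min before luminescence reading.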
KinaseGlo FLuc: Kinase-Glo luciferase inhibition (counter-screen). Q27757. Kinase-Glo luciferase, ATP luminescence, 8 min. Potency, µM (series often up to 38.3 µM), without a hit: top-dose activity change, negative = inhibition, actives largely listed as inhibitors. 200,000 compounds, 0.28% hits. AID 1379; note: % is set by controls: 0 for no effect and ±100 for the full control effect; nearly all actives have a fitted effect of over 60% in size
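Compound is pinned into ATP-containing buffer (10 uM ATP, imidazole pH 7.2, 7 mM MgCl2). Kinase-Glo luciferase reagent is then added. Light output is recorded following an 8-min room-temperature incubation.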
Starred values were filed as active, the others as inactive; ? = inconclusive; . = no result given; [ ] = dose if it differs, or a comment. Calls come from the whole dose curve; as a rule, active = well fitted curve in the direction sought with a large enough effect; inconclusive = small, poorly fitted or top-dose-only effect, or another doubt; inactive = no such curve, though single readings can be large; an effect the other way counts as inactive or inconclusive. Potency is the fitted concentration of half-maximal effect.

SMILES	SMN2 splice up	NPC1 prom act	FLuc counter	ELG1 genotoxic	Rab9 prom act	KinaseGlo FLuc
O=C(Nc1nccc(-c2cccs2)n1)c1cccs1	?	2.8µM*	19µM*	?	?	-11%
COc1ccc(OCCSc2ncccn2)cc1	14µM*	2.2µM*	7.6µM*	3.7µM*	1.6µM*	-2%
COc1ccc(Cl)cc1N1C(=O)CC(N2CCN(S(=O)(=O)c3ccccc3F)CC2)C1=O (stereo unspecified)	.	.	.	0%	.	.
O=C(CN1C(=O)C2C3C=CC(C3)C2C1=O)Nc1ccc2c(c1)OCCO2 (stereo unspecified)	21%	?	17µM*	?	3.5µM*	0%
Cc1nc2nc(-c3ccccc3)[nH]n2c(=O)c1Cc1ccccc1	13µM*	25%	19µM*	9%	21%	-5%
COc1cccc(CC(=O)Nc2ccc3nc(C)sc3c2)c1	6%	28%	17µM*	17%	14%	3%
COC(=O)Cc1c(C)c2ccc(OC3CCCCC3=O)cc2oc1=O (stereo unspecified)	.	22%	?	5%	23%	.
N#C/C(=C\c1ccc(N2CCCCC2)o1)C(=O)Nc1cccc(Br)c1	-15%	2.5µM*	2.7µM*	?	2µM*	-5%
Cn1c(-c2ccccc2)cc2ccccc21	.	0%	?	-1%	-4%	.
O=C(CSCc1ccc(Cl)cc1)Nc1ccc2c(c1)OCCO2	-15%	19%	24µM*	13%	10%	-8%
O=C(Cn1c(C(F)(F)F)nc2ccccc21)N/N=C/c1ccco1	12%	-5%	-3%	-3%	-1%	1%
Cc1ccc(Cn2cccc(NC(=O)NC3CCCCC3)c2=O)cc1	-50%	1%	17µM*	-5%	-4%	0%
O=C(Cc1ccccc1)NCCSCc1ccco1	-5%	-1%	-20%	7%	29%	1%
Fc1ccc(-n2ncc3c(Nc4ccc5c(c4)OCCO5)ncnc32)cc1	.	.	17µM*	.	.	.
COc1ccc2cc(C(=O)CS(=O)(=O)c3ccccc3)c(=O)oc2c1	.	-11%	0.95µM*	?	0%	.
Cc1ccc(N=Cc2sc(O)c3ccccc23)c(C)c1	11µM*	?	?	11%	1µM*	1%
COc1ccc(NC(=O)C(=O)c2cc(C)n(-c3ccc(C)cc3)c2C)cc1Cl	.	.	-17%	.	.	.
O=C(N/N=C/c1cc([N+](=O)[O-])ccc1O)c1c[nH]c2ccccc12	.	0%	-9%	15%	-3%	.
COc1ccc(NC(=O)NC2CCCCC2C)cc1 (stereo unspecified)	16%	1%	?	13%	-1%	0%
Cc1ccc2c(c1)c1c(n2C)-c2[nH]ncc2CC1	13%	7%	13µM*	12%	23%	-3%
O=C(Nc1ccc(C(=O)N2CCCC2)cc1)c1ccc2c(c1)OCO2	16%	?	15µM*	?	?	13µM*
Cc1ccc(-c2nc3ccccc3o2)cc1NC(=S)NC(=O)/C=C/c1ccco1	-12%	-17%	?	4%	-1%	4%
COc1ccc(-n2cnc3cc(C(=O)NCCC4=CCCCC4)ccc32)cc1	.	.	-3%	.	.	.
CN(C)/C=C/C(=O)c1cnc(-c2ccc(Cl)cc2)s1	10µM*	1µM*	2.7µM*	?	0.5µM*	-8%
Cc1ccc(OCC(=O)Nc2ccc(O)c(C(=O)O)c2)cc1C	-4%	1%	17µM*	2%	1%	3%
SMILES	SMN2 splice up	NPC1 prom act	FLuc counter	ELG1 genotoxic	Rab9 prom act	KinaseGlo FLuc
COc1cc(OC)c(C(=O)N(CCc2ccccc2)Cc2ccccc2)cc1OC	.	-3%	2%	-6%	-3%	.
CC1=NN(c2ccccc2)C(=O)/C1=C/c1ccc[nH]1	10µM*	16%	17µM*	?	3%	2%
O=C(Nc1cccc(NC(=O)c2ccco2)c1)c1ccc([N+](=O)[O-])cc1	.	-3%	3%	-2%	-7%	.
COc1ccc(C(=S)Nc2ccc(N(C)C)cc2)cc1	11µM*	3.2µM*	1.5µM*	?	2.8µM*	-6%
COc1cccc(C2=CC(c3ccccc3F)n3c(nc4ccccc43)N2)c1 (stereo unspecified)	.	.	12µM*	.	.	.
OCCNC(=S)c1ccccc1	.	0%	2%	0%	2%	.
CCC(=O)N1CCc2cc(S(=O)(=O)CCC(=O)NCc3ccccc3Cl)ccc21	-6%	.	6%	.	.	.
Cc1ccc(/C(N)=N/OC(=O)Oc2ccccc2)cc1	-5%	-1%	?	2%	1%	-3%
Cc1ccc(-c2cc(C(=O)Nc3cc(C)ccc3O)no2)cc1	.	?	?	9%	?	.
CCc1ccc(-c2csc(NC(=O)C3=NN(c4ccccc4)C(=O)CC3)n2)cc1	-43%	1%	6µM*	-1%	-14%	0%
Cc1ccc(CNC(=O)C2CCN(c3nc4ccccc4n(C)c3=O)CC2)cc1	-1%	.	1%	.	.	.
CC1CCCC(NC(=O)c2ccc3c(c2)OCO3)C1C (stereo unspecified)	.	?	12µM*	18µM*	3.5µM*	.
COc1ccc(NC(=O)Nc2cccc(C)n2)cc1	11µM*	?	8.5µM*	12µM*	?	-5%
S=C(Nc1ccccn1)c1ccccn1	20µM*	2.8µM*	7.6µM*	13µM*	2.5µM*	-21%
COc1ccc(Cc2nc3ccc(C(=O)N4C[C@@H](C)O[C@@H](C)C4)cc3o2)cc1OC	.	26%	15µM*	?	10%	.
O=c1c(-c2ccc(Br)cc2)coc2c(CN3CCOCC3)c(O)ccc12	-9%	0%	-21%	8%	-6%	-2%
COc1cc(NC(=O)c2cccs2)ccc1NC(=O)c1ccco1	11µM*	30%	?	18µM*	?	-2%
CCOc1ccc(C(=O)Nc2ccc3oc(-c4cccc5ccccc45)nc3c2)cc1	-9%	.	-11%	.	.	.
O=C(Nc1cc(Br)c(O)c(Br)c1)c1cccc(NC(=O)c2ccco2)c1	.	-2%	11µM*	-9%	1%	.
CC(C)Sc1nnc(NC(=O)c2ccc3c(c2)OCO3)s1	.	2.2µM*	5.4µM*	?	1.4µM*	.
C=CCOc1c(Br)cc(/C=N/Nc2ccc(C(=O)O)cc2)cc1OCC	8.9µM*	2.8µM*	30µM*	?	3.5µM*	2%
COc1ccc(NC(=O)c2ccco2)cc1NC(=O)c1c(OC)cccc1OC	3%	0%	15µM*	1%	5%	.
Cc1nn(C)c(Cl)c1/C=N/OC(=O)c1ccc(F)cc1	9%	-2%	17µM*	0%	1%	-1%
Clc1ccccc1OCc1nc(-c2ccc(Br)o2)no1	?	30%	15µM*	23µM*	?	-4%
Cc1ccc(NC(=O)CN2C(=O)C3C4C=CC(C4)C3C2=O)cc1 (stereo unspecified)	14%	-3%	4%	5%	3%	-4%
CC(=O)NCc1cc(Cl)c2cccnc2c1O	.	-3%	-1%	.	1%	.
O=c1oc2c(CN3CCOCC3)c(O)ccc2c2c1CCCC2	-15%	23%	0%	-14%	-2%	-5%
Cc1cc(C)nc(Nc2ccc(O)cc2)n1	.	-2%	-6%	2%	-7%	.
